Source: PubChem BioAssay
This is a sample that favours compounds with a hit; in the whole collection about 32% have one here.
CYP2C19 inh: blockers of cytochrome P450 2C19 activity – biochemical, luminescence, ADME assay, primary screen | actives 21% (n = 96,000) | inhibition, % at 5 µM | CYP2C19 Supersomes, luciferin-H EGE luminescence, 30 min | P33261;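 active means CYP2C19 inhibition above a set limit at 5 µM in the primary screen, cut at about 50% in these data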;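 further: plate controls were negative control wells for no effect and 2.5 mM tranylcypromine positive control for full effect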
Target sequence (P33261 whole entry, looked up): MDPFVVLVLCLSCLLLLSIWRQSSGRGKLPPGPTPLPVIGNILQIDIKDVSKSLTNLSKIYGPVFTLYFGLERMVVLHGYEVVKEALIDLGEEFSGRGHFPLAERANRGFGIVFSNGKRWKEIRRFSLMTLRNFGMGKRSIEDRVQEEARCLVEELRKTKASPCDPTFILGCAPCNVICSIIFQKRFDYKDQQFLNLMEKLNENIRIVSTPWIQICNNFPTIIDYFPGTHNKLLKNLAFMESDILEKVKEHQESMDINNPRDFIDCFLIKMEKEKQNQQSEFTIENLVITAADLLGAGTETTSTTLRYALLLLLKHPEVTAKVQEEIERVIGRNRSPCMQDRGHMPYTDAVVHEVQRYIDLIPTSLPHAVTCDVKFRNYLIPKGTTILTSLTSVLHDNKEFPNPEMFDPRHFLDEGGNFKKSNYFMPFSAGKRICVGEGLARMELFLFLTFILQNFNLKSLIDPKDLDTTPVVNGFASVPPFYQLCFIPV
CYP2C9 inhib: blockers of cytochrome P450 2C9 activity – biochemical, luminescence, ADME assay, primary screen. P11712. CYP2C9 Supersomes, luciferin-H conversion. inhibition, % at 5 µM. actives 20% (n = 96,000). AID 777, 2007;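 active means blocking of liver enzyme CYP2C9 beyond about 50% at 5 µM, limit read from the data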
CYP2C9 act: human CYP2C9 activators, primary screen, biochemical, luminescence | Cytochrome P450 2C9 (Homo sapiens), P11712 | recombinant CYP2C9, luciferin-H conversion; active compounds read high; factor 1 = untreated enzyme, 0 = blocked | activation factor at 5 µM | actives 1.4% (n = 96,000) | AID 1024, 2008;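 active means activation factor of 2 or more for CYP2C9 at a 5 µM dose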;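 further: 0 = sulfaphenazole-blocked wells and 1 = vehicle-only wells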
PostGolgi ctrl: growth inhibition of yeast control strain, primary screen, counter-screen for post-Golgi transport modulator project; inhibition, % at 10 µM; actives 5% (n = 98,000); AID 738, 2007; efflux-deficient yeast background strain, growth absorbance A615, 16 h
PostGolgi yeast: phenotypic screen on post-Golgi transport, primary screen; inhibition, % at 10 µM; actives 0.9% (n = 98,000); post-Golgi transport phenotypic cell assay; AID 739, 2007;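 further: yeast cells grown in 1536-well plates; yeast grown about 18 h at 30C before absorbance read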
CYP2C19 act: human CYP2C19 activators, primary screen, biochemical, luminescence | Cytochrome P450 2C19 (Homo sapiens), P33261 | recombinant CYP2C19, luciferin-H EGE luminescence; active compounds read high; 0 = fully inhibited enzyme, 1 = untreated enzyme | activation factor at 5 µM | 96,000 tested, under 10 active;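 active means activation factor of at least 2 at 5 µM in the primary screen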;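 further: 0 = wells with 2.5 mM tranylcypromine and 1 = vehicle-only wells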
Numbers without * were called inactive; . = no result shown. Unless noted, no stated cut-off is given here; in the data, active means inhibition above about 30%; inactive means the rest.

SMILES | CYP2C19 inh | CYP2C9 inhib | CYP2C9 act | PostGolgi ctrl | PostGolgi yeast | CYP2C19 act
Cc1sc2nc(C3CC3)nc(SCC(=O)N3CCc4ccccc4C3)c2c1C | 64.6* | 84.9* | 0.2 | 37.1* | 14.3 | 0.4
Cc1cc2c(cc(C(=O)OC(C(=O)NCc3ccco3)C(C)C)n2C)o1 (configuration not stated) | 65.6* | 46.6 | 0.5 | 13.8 | 14.7 | 0.3
COc1ccc(-n2c(=S)[nH]c3ccccc32)cc1 | 53.8* | -63.5 | 1.6 | 0.0 | -1.2 | 0.5
CCOC(=O)C1CCN(S(=O)(=O)c2ccc(OC)c(Cl)c2Cl)CC1 | -13.6 | -23.0 | 1.2 | 12.6 | 3.6 | 1.1
CC(=O)Nc1ccc(S(=O)(=O)NCCSc2ccccn2)cc1 | 19.9 | 21.9 | 0.8 | 3.1 | -4.4 | 0.8
COc1ccc(C(C(=O)NC2CCCCC2)N(C(=O)c2sc(C)nc2C)c2ccccc2C)cc1 (configuration not stated) | 16.1 | -6.6 | 1.1 | -0.8 | -7.0 | 0.8
O=C(NNc1c2ccccc2nc2ccccc12)c1ccc(O)cc1O | 65.8* | 70.8* | 0.3 | 5.8 | 2.3 | 0.3
CCC(=O)N1CCN(c2nc(-c3ccccc3)c3c(c2C#N)CCCC3)CC1 | 83.1* | 69.3* | 0.3 | 24.0 | -0.2 | 0.2
O=C(CCC(=O)c1cccs1)Nc1ccc(F)c(F)c1F | 65.8* | -3.5 | 1 | 13.8 | -3.3 | 0.3
CN(Cc1cccs1)C(=O)COc1cccc(-n2cnnn2)c1 | 17.1 | -2.7 | 1 | 17.6 | -0.8 | 0.8
CC(C)CC(=O)Nc1ccc2oc(-c3ccncc3)nc2c1 | 51.7* | 69.2* | 0.3 | -2.1 | -0.7 | 0.5
NC(=O)C1(N2CCCCC2)CCN(C(=O)c2ccccc2)CC1 | 11.4 | 9.0 | 0.9 | 5.0 | 0.8 | 0.9
CC(=O)c1ccc(OC(C)C)c(CSc2nc(O)cc(=O)[nH]2)c1 | -7.8 | 59.4* | 0.4 | 20.1 | 0.9 | 1.1
O=C(Nc1ccccc1)c1ccc(S(=O)(=O)N2CCCCC2)cc1 | . | . | . | 5.3 | -4.3 | .
Cc1cccc(-c2csc(NC(=O)c3cnccn3)c2C(=O)OC(C)C)c1 | 29.6 | 50.5* | 0.5 | 5.9 | -4.8 | 0.7
COc1ccc(S(=O)(=O)N2CCN(C(=O)c3cccc(Cl)c3)CC2)cc1 | 38.7 | 14.9 | 0.9 | 15.2 | 2.1 | 0.6
COc1ccc(N2C(=O)CSC2c2ccc3c(c2)OCO3)c(OC)c1 (configuration not stated) | 84.0* | 9.6 | 0.9 | 30.8* | 5.0 | 0.2
O=C(Nc1ccccc1C(F)(F)F)N1CCCC(O)C1 (configuration not stated) | -12.7 | 14.9 | 0.9 | -0.9 | 5.8 | 1.1
CCOC(=O)C(NC(=O)Nc1cccc(C)n1)(OCC(F)(F)F)C(F)(F)F (configuration not stated) | 20.3 | 37.8 | 0.6 | 15.9 | -6.3 | 0.8
CCn1c(SCC(=O)Nc2cc(C)on2)nnc1-c1cccnc1 | 31.4 | 8.8 | 0.9 | 2.9 | -5.5 | 0.7
Cc1ccc(N2CCN(c3ccc(C)cc3)C2c2ccncc2)cc1 | 87.6* | 70.9* | 0.3 | 17.1 | 8.5 | 0.1
CCn1c2ccccc2c2cc(/C=N/NC(=O)c3cccc(C)c3)ccc21 | 19.7 | 36.9 | 0.6 | 34.1* | -2.2 | 0.8
C/C(=N\N1CCN(C2c3ccccc3-c3ccccc32)CC1)c1cccnc1 | 65.7* | 72.9* | 0.3 | 10.6 | 3.8 | 0.3
COc1ccc(N(C(=O)c2ccco2)S(=O)(=O)c2cccs2)cc1 | 34.9 | 50.4* | 0.5 | 10.7 | 21.4 | 0.7
Cc1ccc(C(=O)CSc2nc3ccccc3o2)cc1 | 24.8 | 7.5 | 0.9 | 25.4 | 27.0 | 0.8
SMILES | CYP2C19 inh | CYP2C9 inhib | CYP2C9 act | PostGolgi ctrl | PostGolgi yeast | CYP2C19 act
CCN(CC)CCNc1nc(-c2ccccc2)nnc1C(F)(F)F | 12.0 | -7.5 | 1.1 | 1.4 | -1.8 | 0.9
COC(=O)c1cc(Br)c(=O)n(-c2cc(C)on2)c1 | 58.9* | 50.4* | 0.5 | 4.9 | -0.3 | 0.4
CCN(CC)c1ccc(-c2nc3cnccc3n2C)cc1 | 90.3* | 91.8* | 0.1 | 0.1 | 37.6* | 0.1
Cc1ccc(CN2C(=O)CSc3ccc(C(=O)NCCN4CCOCC4)cc32)cc1 | 32.1 | 47.4 | 0.5 | 1.8 | 6.3 | 0.7
O=C(CCn1nnc(-c2cccs2)n1)NC1CCCCC1 | 76.2* | -32.5 | 1.3 | 2.7 | -0.3 | 0.2
Cc1cc(C)c2nc3s/c(=C/c4ccc5c(c4)n(C)c(=O)n5C)c(=O)n3c2c1 | -14.1 | -14.8 | 1.1 | 4.5 | -1.0 | 1.1
CCOC(=O)c1cc(-c2nnc(-c3ccc(Cl)cc3)o2)c(C)nc1C | 15.9 | 8.6 | 0.9 | -1.7 | -8.0 | 0.8
CCOCCCNC(=O)C1CCN(c2cc(C)nc3c(-c4ccc(OC)c(OC)c4)c(C)nn23)CC1 | -7.4 | 46.4 | 0.5 | 16.1 | -1.3 | 1.1
Cc1onc(-c2ccccc2Cl)c1C(=O)Nc1ccc(-c2cn3cccnc3n2)cc1 | -7.5 | -7.5 | 1.1 | -1.8 | -2.4 | 1.1
O=C(NC1CCCC1)c1ccc(CNc2c(N3CCOCC3)c(=O)c2=O)cc1 | -21.3 | -19.6 | 1.2 | -5.3 | 5.3 | 1.2
O=S(=O)(c1ccccc1)c1nc(-c2ccco2)oc1NCc1ccco1 | 47.2 | 29.3 | 0.7 | 16.6 | -6.7 | 0.5
CCCC(c1nnnn1Cc1ccc(OC)cc1)N1CCN(c2ccccc2)CC1 (configuration not stated) | 44.5 | 82.1* | 0.2 | 30.5* | 3.2 | 0.6
Cc1ccc(-n2c(C)cc3c2CC(C)(C)CC3=O)cc1C | 12.4 | 10.8 | 0.9 | 31.2* | 16.1 | 0.9
O=C(O)CCSc1nc2ccccc2c(=O)[nH]1 | . | . | . | 17.8 | 11.0 | .
CCOC(=O)c1c(-c2ccc(C)o2)csc1NC(=O)CSc1nncs1 | 90.7* | 100.1* | 0 | 24.7 | 5.6 | 0.1
CC(C)CC(=O)NC(Nc1ccccc1F)C(Cl)(Cl)Cl (configuration not stated) | 51.6* | 57.8* | 0.4 | 5.6 | -2.1 | 0.5
Cn1c(-c2ccc(N)cc2)nc2ccccc21 | 11.0 | 8.1 | 0.9 | 8.9 | 4.1 | 0.9
O=C(NC(=O)c1ccccc1)NC1(C(F)(F)F)OCCO1 | 75.6* | 41.5 | 0.6 | 6.5 | 1.6 | 0.2
